Experimental data: PubChem BioAssay

test system: Human papillomavirus type 1a protein E7 (residues 44-93); test: small molecules binding HPV E7 44-93 – biochemical, small-molecule microarray, residues 44-93, 635 nm fluorescence, primary screen (AID 1108); settings: fluorescence 635 nm, higher = more signal;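 further: E7 fragment applied at 1 µg/mL in TBST for 1 h at 4 C; score combines spot fluorescence with its signal to noise ratio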

Q: How did the composite z-score turn out when `CC(C)[Si]1(C(C)C)OCc2cc(C3CC3)nc(-c3ccc(Oc4ccccc4)cc3)c21` was run?
A: The composite z-score was -1.16.

Q: `O=C1NC(=O)C2C1C=CC(C(O)c1ccco1)N2Nc1ccc(Cl)cc1Cl` (stereo not given) was tested. Which composite z-score did it give?
A: Its composite z-score is 0.478.

Q: `Cc1ccc(N2C(=O)c3ccccc3[C@@H](C(=O)NCCCN(C)C)[C@@H]2c2ccc(CO)cc2)nc1` was tested. Which composite z-score did it give?
A: Its composite z-score is -0.48.

Q: For `CCCCCCc1nc(Cc2cc(OC)c(OC)c(OC)c2)cc2c1[Si](C(C)C)(C(C)C)OC2`, which composite z-score is on record?
A: The composite z-score was -0.457.

Q: Which composite z-score does the source give for `CCOC(=O)C1=C[C@@H](C(C)(C)C)N(S(=O)(=O)c2ccc(C)cc2)[C@H]1c1cccc2ccccc12` here?
A: The composite z-score was 1.28.

Q: With `COc1cc2c(cc1O)C(c1cccs1)N(Cc1cc3c(cc1Br)OCO3)CC2` (stereo not given) as the compound, how does the composite z-score read?
A: Its composite z-score is 1.48.

Q: With `C=CCNC(=O)[C@@H]1[C@H]2C(=O)O[C@H](c3ccccc3)[C@H](c3ccccc3)N2[C@H](c2ccccc2OCCO)[C@@]12C(=O)Nc1ccc(C#CCC(C(=O)OC)C(=O)OC)cc12` as the compound, how does the composite z-score read?
A: Its composite z-score is 0.562.

Q: How did the composite z-score turn out when `C=CCN1C(=O)[C@]2(CCS(=O)(=O)c3ccccc3)N=C(c3ccc(OCCCO)cc3)O[C@@H]2c2ccccc21` was run?
A: The composite z-score was 1.29.

Q: Which composite z-score does the source give for `CC(c1ccccc1)C(O)C1C=CC2C(=O)N(C)C(=O)C2N1Nc1ccccc1` (stereo not given) here?
A: The composite z-score was 1.23.

Q: Which composite z-score does the source give for `N#Cc1ccc(NN2C(C(O)c3ccc(Br)cc3)C=CC3C(=O)N(c4ccccc4)C(=O)C32)cc1` (stereo not given) here?
A: The composite z-score was -1.46.

Q: `COc1ccc([Si](C)(C)[C@@H]2[C@@H](CCO)O[C@]3(C(=O)N(Cc4cccc(NC(=O)[C@H](C)O)c4)c4ccccc43)[C@H]2C)cc1` was tested. Which composite z-score did it give?
A: The composite z-score was 1.36.

Q: For `CCCCC(CC)C(O)C1C=CC2C(=O)N(C)C(=O)C2N1Nc1ccccc1` (stereo not given), which composite z-score is on record?
A: Its composite z-score is 1.4.

Q: How did the composite z-score turn out when `COCCOC(=O)N1C(=O)[C@@]2(c3cc(C#CCCO)ccc31)[C@H](c1ccc(OCCO)cc1)N1[C@H](c3ccccc3)[C@H](c3ccccc3)OC(=O)[C@H]1[C@@H]2C(=O)Nc1nc2ccccc2s1` was run?
A: Its composite z-score is 0.281.

Q: Which composite z-score does the source give for `[N-]=[N+]=NCc1ccccc1[C@@H]1OC(c2ccc(OCCCO)cc2)=N[C@]1(CCS(=O)(=O)c1ccccc1)C(=O)O` here?
A: Its composite z-score is 1.31.

Q: How did the composite z-score turn out when `O=C1C[C@]2(c3ccc([N+](=O)[O-])cc3)C(=O)N(C3CC3)c3cc(CO)ccc3[C@H]2N1CC12CC3CC(CC(C3)C1)C2` was run?
A: The composite z-score was 0.471.

Q: Which composite z-score does the source give for `CCCC[C@@H]1C[C@H]1[C@@H](NC(=O)c1cccs1)c1ccccc1C(F)(F)F` here?
A: Its composite z-score is 1.39.

Q: Which composite z-score does the source give for `O=C(Cc1ccccc1)[C@H]1C2C=CCCC(c3ccccc3)=C2CN1Cc1ccccc1` (stereo not given in full) here?
A: Its composite z-score is -0.75.

Q: With `COC(=O)[C@]1(CCS(=O)(=O)c2ccccc2)N=C(c2ccc(OCCCO)cc2)O[C@@H]1c1ccccc1N=[N+]=[N-]` as the compound, how does the composite z-score read?
A: The composite z-score was -0.0608.

Q: Which composite z-score does the source give for `COCCOC(=O)N1C(=O)[C@@]2(c3cc(C#CC4=CCCCC4)ccc31)[C@H](c1ccccc1OCCO)N1[C@H](c3ccccc3)[C@H](c3ccccc3)OC(=O)[C@H]1[C@@H]2C(=O)N1CCN(c2ncccn2)CC1` here?
A: Its composite z-score is 1.28.

Q: For `CN(C)C(=O)[C@@]1(Cc2ccccc2)N=C(c2ccc(OCCCO)cc2)O[C@H]1c1ccccc1`, which composite z-score is on record?
A: The composite z-score was 0.508.

Q: How did the composite z-score turn out when `COc1ccc(C#Cc2ccc3c(c2)[C@]2(C(=O)N3)[C@H](C(=O)O)[C@H]3C(=O)O[C@H](c4ccccc4)[C@H](c4ccccc4)N3[C@@H]2c2ccc(O)cc2)cc1` was run?
A: Its composite z-score is 0.78.

Q: With `CCCCC[C@H]1OC[C@@]23C=C(Br)[C@@H](CC12)[C@@]1(CO1)C3=O` (stereo not given in full) as the compound, how does the composite z-score read?
A: Its composite z-score is 0.299.

Q: How did the composite z-score turn out when `CC1CC/C=C\[C@H]2OC34C=CCN(c5ccc(Cl)cc5)C(=O)[C@H]3N(C(C)CO)C(=O)[C@]4(C)C2C(=O)O1` (stereo not given in full) was run?
A: Its composite z-score is -0.815.

Q: `COc1cc2c(cc1O)C(C1CC1)N(Cc1cccc(OC(F)(F)F)c1)CC2` (stereo not given) was tested. Which composite z-score did it give?
A: Its composite z-score is -1.05.

Q: Which composite z-score does the source give for `COc1cc(C(O)C2C=CC3C(=O)N(C)C(=O)C3N2Nc2ccccc2)cc(OC)c1OC` (stereo not given) here?
A: The composite z-score was 0.1.

Q: With `[N-]=[N+]=NCc1ccccc1[C@H]1OC(c2ccc(OCCCO)cc2)=N[C@@]1(Cc1ccccc1N=[N+]=[N-])C(=O)NCC(O)CO` (stereo not given in full) as the compound, how does the composite z-score read?
A: Its composite z-score is 1.46.

Q: With `COC(=O)[C@@]1(Cc2ccc(OC)cc2)[C@H]2c3cc(C(=O)N(C)C)n(Cc4ccc(OC(F)(F)F)cc4)c3C[C@H]2CN1C(=O)c1ccccc1` as the compound, how does the composite z-score read?
A: The composite z-score was 0.38.

Q: For `C=C(/C(=C/C[C@H](OC(C)=O)c1ccc(CO)o1)c1cnc2ccccc2c1)C(C)C`, which composite z-score is on record?
A: The composite z-score was 1.43.

Q: How did the composite z-score turn out when `Cc1ccc(S[C@]2(C(=O)NCc3ccccc3)CC(=O)N(C3CCCCC3)[C@@H]2c2ccc(CO)cc2I)cc1` was run?
A: The composite z-score was 1.23.

Q: With `COc1ccc([Si](C)(C)[C@@H]2[C@@H](CC(=O)N3Cc4ccccc4C[C@H]3CO)O[C@]3(C(=O)N(Cc4ccc(N5C(=O)c6cccc7cccc5c67)cc4)c4ccccc43)[C@H]2C)cc1` as the compound, how does the composite z-score read?
A: Its composite z-score is 1.35.
